Sampled rows, rich in hits. Any-hit rate of the full collection: about 12%.
BAZ2B block: blocks human BAZ2B | AlphaScreen BAZ2B-H3K14Ac peptide displacement | Potency, µM (doses to about 114 µM), most hits filed as inhibitors | 360,000 compounds, 4.4% hits | Q9UIF8; note: nearly all actives have a fitted effect of over 60% in size
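AlphaScreen luminescence quantifies BAZ2B engagement of H3K14Ac peptide; the protein and biotinylated peptide are both at 50 nM final, buffer PBS pH 7.4 with 0.01% Tween-20, all steps at room temperature.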
Sfp inh: blocks B. subtilis Sfp PPTase activity; Biochemical Sfp PPTase activity, qHTS; Potency, µM, hits mostly inhibitors; 310,000 compounds, 3.5% hits; AID 1490;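 note: the enzyme is Sfp with the accession as filed and its product quenches rhodamine fluorescence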
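With Hepes-Na pH 7.6 buffer containing 10 mM MgCl2, Sfp (15 nM) modified BHQ-2-YbbR (12.5 uM) using rhodamine-CoA (5 uM). Two reads 30 minutes apart at 525/598 nm yielded each well's rate.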
JMJD2A Tudor inh: blocks the human JMJD2A Tudor domain; O75164; AlphaScreen JMJD2A-Tudor / H3K4me3 peptide binding; Potency, µM (series often up to 114 µM), actives largely listed as inhibitors; 390,000 compounds, 4.4% hits; AID 504339; note: nearly all actives have a fitted effect of over 50% in size
HP1b chromo inh: HP1-beta chromodomain-methylated histone interaction inhibition. P83916. AlphaScreen HP1-beta / biotin-H3K9me3 peptide binding. Potency, µM (top dose mostly 114 µM), most hits filed as inhibitors. 390,000 compounds, 0.56% hits. AID 540317; note: nearly all actives have a fitted effect of over 70% in size
Target sequence (P83916 whole entry, looked up): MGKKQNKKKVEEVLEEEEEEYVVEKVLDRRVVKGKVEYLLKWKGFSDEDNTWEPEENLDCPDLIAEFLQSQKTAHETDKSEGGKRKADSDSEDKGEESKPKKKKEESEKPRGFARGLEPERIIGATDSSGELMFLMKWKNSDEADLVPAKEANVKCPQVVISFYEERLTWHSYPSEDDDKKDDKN
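Compound inhibition of the preformed complex between 50 nM HP1-beta and 50 nM biotinylated H3K9me3 peptide was read by AlphaScreen. Buffer was PBS pH 7.4 with 0.01% Tween-20. Incubations ran 30 min at room temperature, with 10 ug/mL donor/acceptor beads.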
L3MBTL1 block: blocks human L3MBTL1. Q9Y468. Potency, µM (top dose mostly 57.1 µM), hits mostly inhibitors. AlphaScreen L3MBTL1–H3K9me1 peptide binding. 230,000 compounds, 0.66% hits; note: nearly all actives have a fitted effect of over 60% in size
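First, the protein-peptide complex forms for 30 min at room temperature (L3MBTL1 50 nM, biotinylated H3K9me1 peptide 75 nM). Next, compounds are pin-transferred and incubated 30 min. Finally, AlphaScreen beads are added and read after 30 min.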
G9a block: blocks human histone lysine methyltransferase G9a; Q96KQ7; Potency, µM (titrated, usually from 102 µM), actives largely listed as inhibitors; G9a H3K9 monomethylation, AlphaScreen, 2 h; 350,000 compounds, 8.8% hits; note: nearly all actives have a fitted effect of over 75% in size
Target sequence (Q96KQ7 913-1193 limits assumed): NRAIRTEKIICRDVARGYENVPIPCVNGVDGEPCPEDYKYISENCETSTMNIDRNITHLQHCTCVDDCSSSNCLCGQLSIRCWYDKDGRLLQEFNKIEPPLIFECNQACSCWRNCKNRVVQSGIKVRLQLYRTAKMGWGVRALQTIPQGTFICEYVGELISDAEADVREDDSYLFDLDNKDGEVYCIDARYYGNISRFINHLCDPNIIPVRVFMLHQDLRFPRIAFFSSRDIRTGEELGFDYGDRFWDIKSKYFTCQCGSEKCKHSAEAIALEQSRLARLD
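G9a (20 nM) was preincubated 15 min with compound, then reacted 2 h at room temperature with 500 nM biotin-H3K9 peptide and 20 µM SAM. Monomethyl-H3K9 detected by AlphaScreen using anti-H3K9me1 antibody.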
Numbers stand for hits; n = inactive; u = inconclusive; x = no result given; [ ] = dose if it differs, or a comment. Calls come from the whole dose curve; as a rule, active = well fitted curve in the direction sought with a large enough effect; inconclusive = small, poorly fitted or top-dose-only effect, or another doubt; inactive = no such curve, though single readings can be large; an effect the other way counts as inactive or inconclusive.

SMILES | BAZ2B block | Sfp inh | JMJD2A Tudor inh | HP1b chromo inh | L3MBTL1 block | G9a block
O=C(O)c1c[nH]c2cc(C(F)(F)F)ccc2c1=O | 50µM | n | n | n | n | n[0.501 µM]
COC(=O)c1[nH]c(C)c(/C(O)=C2\C(=O)C(=O)N(CCN3CCOCC3)C2c2cccs2)c1C (stereo not given) | n | n | n | n | n | 44.7µM
CCN1C(=O)[C@H]2[C@@H](c3ccc(-c4ccc(Cl)c(Cl)c4)cc3)N[C@@](Cc3ccccc3)(C(=O)OC)[C@H]2C1=O | n | x | n | n | n | n[2.33 µM]
CC(C)=CCC/C(C)=C/CO/N=C1/C[C@@H](O)[C@@H](O)[C@@H]2[C@@H]3C(=O)N([C@@H](C)c4ccccc4)C(=O)[C@H]3CC[C@H]12 | x | n | x | x | x | x
O=C(CN1CCN(S(=O)(=O)c2ccccc2)CC1)Nc1ccc(Cl)c([N+](=O)[O-])c1 | n | x | n | n | n | n[12.7 µM]
COC(=O)C1(C)NC(=O)c2ccccc2N1 (stereo not given) | n | n | n | n | n | n
Cc1cc(C)n2c(SCC(=O)Nc3ccc(F)cc3)nnc2n1 | n | 16µM | n | u | n | 11µM
Cn1c(NCCO)nc2c1c(=O)n(Cc1cccc(F)c1)c(=O)n2C | n | x | n | n | x | n
CCCCCCCC(=O)Nc1cc(C(=O)NCCC)ccc1N1CCC2(CC1)CC(c1ccccc1)=NO2 | n | n | n | n | n | n
COc1ccc(CCNC(=O)C2COc3ccccc3C2)cc1OC (stereo not given) | n | x | n | n | x | n
CN(C)c1ccc(-c2nnn(CC(=O)Nc3ccccc3N3CCOCC3)n2)cc1 | u | n | u | n | u | 50µM
CCOc1cc(CNC(=O)CN2CCSc3ccccc32)cc(OCC)c1OCC | n | x | n | n | x | n
CCOC(=O)N1C(=O)[C@@](CC)(c2ccccc2)N1C(=O)OCC | n | n | n | n | n | x
O=C(N/N=C/c1ccccc1O)C(=O)N1CCCCCC1 | 79µM | n | u | n | x | n
O=C(O)C1=C[C@@H](c2ccccc2)C[C@@H](OCCCCO)O1 | x | x | n | n | x | x
O=C(c1cccc([N+](=O)[O-])c1)N1CCN(c2ccc(Cl)cc2)CC1 | u | n | n | n | n | u
CCOC(=O)c1[nH]c2ccccc2c1NC(=S)Nc1cc(C)ccc1C | u | 39.8µM | u | n | n | 44.7µM
O=C(O)/C(=C\c1ccc(Cl)c([N+](=O)[O-])c1)c1ccc(S(=O)(=O)N2CCCCC2)s1 | u | 45µM | u | n | n | 45µM
Cc1ccc(CN2C(=O)c3ccccc3NC2c2cc(Br)ccc2O)cc1 (stereo not given) | n | n | n | n | x | u
CCOC(=O)c1c(NC(=O)COC(=O)Cn2c(C)nc3ccccc32)sc2c1CCCC2 | n | 31.6µM | n | n | n | n
CC(C)N1C(=O)/C(=C\c2nc3ccccc3c(=O)[nH]2)c2ccccc21 | 32µM | n | u | u | u | 25µM
CC(NC(=O)CCNC(=O)c1ccco1)c1ccccc1 (stereo not given) | n | x | n | n | n | n[12.7 µM]
Cc1ccc(N(CCC#N)C(=O)COC(=O)C2CCN(S(=O)(=O)c3ccc4c(c3)OCCO4)CC2)cc1 | n | x | n | n | n | 31.6µM
N#CC(c1ccccc1)N(CCCCl)C(=O)c1ccccc1 (stereo not given) | n | n | n | n | n | 45µM
Cn1cccc1CC(=O)N/N=C/c1ccc(Cl)c([N+](=O)[O-])c1 | 40µM | n | n | n | x | 50µM
SMILES | BAZ2B block | Sfp inh | JMJD2A Tudor inh | HP1b chromo inh | L3MBTL1 block | G9a block
Nc1ccc(NC(=O)c2ccc(C(=O)Nc3ccc(N)cc3)cc2)cc1 | 71µM | n | 56µM | n | n | n
CCOc1ccc(Br)cc1CNc1ccc2c(c1)OCCO2 | 25µM | n | 28µM | 50µM | u | n
Cc1nc(N)sc1-c1csc(Nc2ncccn2)n1 | u | n | u | u | n | u
C#CCOCCOCCOCCNc1nc(N2CCN(C(=O)CCCCCCCCCCNC(=O)[C@H](CCCCN)n3cc(CCCC(=O)O)nn3)CC2)nc(N2CCN(C(=O)CCCCCCCCCCNC(=O)[C@H](CCCCN)n3cc(CCCC(=O)O)nn3)CC2)n1 | n | x | u | n | n | n[2.33 µM]
COc1cc(C(=O)N2CCN(S(=O)(=O)c3cccc(F)c3)CC2)ccc1OCC(=O)N1CCOCC1 | n | x | n | n | n | n
COc1cc(CNCCc2c[nH]c3ccccc23)ccc1OCc1ccccc1F | 35µM | u | 40µM | u | n | n[0.501 µM]
COC(=O)c1sc(S(=O)(=O)NCC(=O)O)c(C(=O)OC)c1C | u | n | n | n | n | 71µM
CCOCCc1nn2c(=O)cc(COC(=O)c3ccccc3Br)nc2s1 | n | x | n | n | x | n
N#CCSc1nc2ccccc2c(=O)n1CCCC(=O)NCc1ccco1 | n | n | n | n | x | n
Brc1ccc(-c2csc(N/N=C/c3ccco3)n2)cc1 | 8.9µM | n | n | n | x | u
CCOC(=O)C(CC)Sc1nnc2[nH]c(=O)cc(C)n12 (stereo not given) | n | x | n | n | x | n
O=Cc1nc(-c2ccccc2Cl)n2ccccc12 | n | n | n | n | n | n
Cc1ccc(NC(=O)c2ccccc2)cc1 | n | n | n | n | n | n[12.7 µM]
COc1cccc(CC(=O)Nc2sc3c(c2C(N)=O)CCCC3)c1 | n | n | n | n | x | 40µM
CC1(C)CC(=O)C2=C(C1)Nc1[nH]c(=S)[nH]c(=O)c1C2c1ccccc1 (stereo not given) | n | 28µM | 45µM | n | n | 11µM
CCOC(=O)C1=C(O)C(=O)N(CCCn2ccnc2)C1c1ccc(OC)cc1 (stereo not given) | n | n | x | x | n | 45µM
Cc1cccc(NC(=O)CN2C(=O)c3cccc4cccc2c34)c1C | n | x | n | n | x | n
O=C1/C(=C\c2ccco2)SC(=S)N1Cc1ccccc1 | 11.2µM | u | 50.1µM | u | n | n[0.501 µM]
CN(C)c1ccc(N/C(=N\S(=O)(=O)c2cccs2)c2ccccc2)cc1 | 45µM | n | 45µM | u | u | 4.5µM
Cc1cccc(C(=O)Nc2ccc(C(=O)OCc3cc(=O)n4nc(CC(C)C)sc4n3)cc2)c1 | n | x | n | n | x | n

Screening data from PubChem.
